Test systems include NCI-H23 lung; NCI-H226 lung; NCI-H322M lung; HOP-62 NSCLC; NCI-H460 lung; HOP-92 NSCLC; NCI-H522 lung; A549/ATCC NSCLC; 786-0 renal; COLO 205 colon; DU-145 prostate; K-562 leukemia; MALME-3M melanoma; MDA-MB-231 breast; RXF 393 renal; SF-268 CNS; SF-295 CNS; SF-539 CNS; UACC-257 melanoma; M14 melanoma.
Experiment in all cases: NCI-60 one-dose screen, 48 h (100 = growth as untreated, 0 = no growth, -100 = all killed)
What all share (conditions): 10 µM unless noted

The structures appear in SMILES notation. About 83,000 compounds went through this panel and 20% of them were active in at least one assay; those are over-represented in the sample as a whole.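 48-hour exposure, single concentration, 96-well plates; percent growth endpoint where 0 means no net growth. Active: below 10.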 Values without a mark were called inactive. The source made the active and inactive calls.

For `CCCCCCCCn1ccc2cc(NC(=O)Cn3cc(CN4CCN(CC)CC4)nn3)ccc21`, the growth in the test with NCI-H23 lung is 105%; with NCI-H226 lung, 98.3%; with NCI-H322M lung, 78.3%; in the test with HOP-62 NSCLC, 89.8%; in the test on NCI-H460 lung it was 13.8%; in the test with HOP-92 NSCLC it was 54.7%. Besides, the growth was 86.9% with NCI-H522 lung; 64% in the test on A549/ATCC NSCLC; 57.9% in the test with 786-0 renal; -70.2% (active) in the test with COLO 205 colon; 90.6% in the test on DU-145 prostate; 3.41% (active) with K-562 leukemia. The growth is -11.1% (active) in the test on MALME-3M melanoma; 45.8% in the test with MDA-MB-231 breast; 67.7% in the test with RXF 393 renal; 76.7% in the test on SF-268 CNS; 13.7% in the test with SF-295 CNS; 82.7% with SF-539 CNS. Also, the values for the growth with UACC-257 melanoma and in the test with M14 melanoma were 79.4% and -64.3% (active), respectively.

`C#Cc1cccc(Oc2ccc(NC(=O)CCl)cc2)c1`: the growth in the test on NCI-H23 lung is 20.7% [8.25 µM]; in the test with NCI-H226 lung, 55.9% [8.25 µM]; with NCI-H322M lung it was 100% [8.25 µM]; in the test with HOP-62 NSCLC it was 83.5% [8.25 µM]; in the test with NCI-H460 lung it was 19% [8.25 µM]; in the test with HOP-92 NSCLC, 81.2% [8.25 µM]. Besides, the growth in the test with NCI-H522 lung is -32.6% [8.25 µM] (active); in the test with A549/ATCC NSCLC, 68.3% [8.25 µM]; with 786-0 renal, 74.8% [8.25 µM]; in the test with COLO 205 colon it was 61.6% [8.25 µM]; with DU-145 prostate, 72% [8.25 µM]; in the test on K-562 leukemia, 7.79% [8.25 µM] (active). The growth with MALME-3M melanoma was 21.3% [8.25 µM]; in the test with MDA-MB-231 breast, 41.1% [8.25 µM]; in the test with RXF 393 renal, 62.6% [8.25 µM]; in the test on SF-268 CNS, 49.5% [8.25 µM]; in the test with SF-295 CNS, 85.5% [8.25 µM]; in the test on SF-539 CNS it was 47% [8.25 µM]. For the same compound, in the test with UACC-257 melanoma, the growth was 75.8% [8.25 µM].

With `Cc1ncc(C(=O)Nc2ccc(CN3CCN(C)CC3)c(C(F)(F)F)c2)cc1C#Cc1cnc(N)c2ccncc12`, the growth with NCI-H23 lung was -65% (active); with NCI-H226 lung, -5.01% (active); with NCI-H322M lung, -32.5% (active); in the test on HOP-62 NSCLC it was -54.8% (active); in the test on NCI-H460 lung it was -65.5% (active); in the test with HOP-92 NSCLC, -52.2% (active). Also, the growth is -79% (active) with NCI-H522 lung; -40.4% (active) in the test with A549/ATCC NSCLC; -45% (active) with 786-0 renal; -84.1% (active) in the test on COLO 205 colon; -50.5% (active) in the test with DU-145 prostate; -32.5% (active) with K-562 leukemia. Further, the growth is -72.9% (active) with MALME-3M melanoma; -47.9% (active) in the test on MDA-MB-231 breast; -87.7% (active) with RXF 393 renal; -37.5% (active) in the test on SF-268 CNS; -45.4% (active) in the test on SF-295 CNS; -86.6% (active) in the test with SF-539 CNS. Besides, the growth in the test with UACC-257 melanoma was -75.2% (active).

For `C#CC#CC#CC#CC#CC#CC#CC#CC[C@H]1OC[C@H](COC(=O)O[C@@H](C(=O)O[C@H]2C[C@@]3(O)[C@@H](OC(=O)c4ccccc4)[C@@H]4[C@]5(OC(C)=O)CO[C@@H]5C[C@H](O)[C@@]4(C)C(=O)[C@H](OC(C)=O)C(=C2C)C3(C)C)[C@@H](NC(=O)c2ccccc2)c2ccccc2)O1`, the growth with NCI-H23 lung was 45.8%; in the test on NCI-H226 lung, 54.5%; in the test with NCI-H322M lung it was 53.6%; with HOP-62 NSCLC it was 68.9%; in the test with NCI-H460 lung, 18.8%; in the test on HOP-92 NSCLC it was 57.7%. In addition, the growth in the test on NCI-H522 lung is 63.5%; in the test on A549/ATCC NSCLC, 49.6%; in the test with 786-0 renal, 83.5%; in the test on COLO 205 colon, 19.3%; in the test with DU-145 prostate it was 45.3%; in the test with K-562 leukemia, 22.2%. For the same compound, the growth in the test on MALME-3M melanoma was 56.7%; in the test with MDA-MB-231 breast, 62.5%; in the test with RXF 393 renal, 43%; in the test on SF-268 CNS, 61.7%; in the test with SF-295 CNS it was 44.6%; with SF-539 CNS, 39.8%. For the same compound, the growth in the test with UACC-257 melanoma was 70.9%.

Turning to `COc1ccc2cc(-c3ccc(-c4ccc(C(=N)N)s4)s3)ccc2c1`, the growth in the test on NCI-H23 lung was 0.368% (active); in the test on NCI-H226 lung, 97%; with NCI-H322M lung, 22.6%; in the test on HOP-62 NSCLC it was -8.34% (active); in the test on NCI-H460 lung, -59.8% (active); with HOP-92 NSCLC, 65.5%. The growth with NCI-H522 lung is -46.7% (active); in the test on A549/ATCC NSCLC, -18.9% (active); in the test on 786-0 renal, -53.6% (active); in the test on COLO 205 colon, -4.44% (active); in the test on DU-145 prostate it was -67.2% (active); in the test on K-562 leukemia it was -42.8% (active). Moreover, the growth with MALME-3M melanoma is 101%; in the test on MDA-MB-231 breast, -15.2% (active); with RXF 393 renal, -25.9% (active); with SF-268 CNS, -33.9% (active); with SF-295 CNS, 86%; in the test with SF-539 CNS, 89.5%. For the same compound, the growth is 62.8% with UACC-257 melanoma and 36.2% in the test on M14 melanoma.

Regarding `Cc1[nH]c(C(=O)Nc2cccc(OC3CCNCC3)c2)c(Cl)c1Cl`, the growth in the test on NCI-H23 lung was 75.3%; in the test on NCI-H226 lung, 91.4%; in the test with NCI-H322M lung it was 84.8%; in the test with HOP-62 NSCLC it was 86.9%; in the test with NCI-H460 lung it was 77%; in the test with HOP-92 NSCLC it was 22.9%. Besides, the growth with NCI-H522 lung was 99.2%; in the test with A549/ATCC NSCLC, 68.6%; in the test on 786-0 renal, 63.8%; in the test on COLO 205 colon, -35.3% (active); in the test with DU-145 prostate, 88%; in the test on K-562 leukemia, 0.0646% (active). The growth in the test on MALME-3M melanoma is 27.2%; in the test on MDA-MB-231 breast it was 50.7%; in the test with RXF 393 renal, 40.9%; in the test with SF-268 CNS, 74.5%; in the test with SF-295 CNS, 58.7%; in the test with SF-539 CNS it was 71.5%. In addition, the growth with UACC-257 melanoma is 17.7%.

In the case of `COc1ccc(-c2ccc(=O)oc2C#Cc2cc(OC)c(OC)c(OC)c2)cc1O`, the growth is 44.2% in the test on NCI-H23 lung; 51.7% in the test with NCI-H226 lung; 31.5% with NCI-H322M lung; -28.1% (active) with HOP-62 NSCLC; -4.6% (active) in the test on NCI-H460 lung; 51.4% with HOP-92 NSCLC. Also, the growth with NCI-H522 lung is 4.45% (active); in the test on A549/ATCC NSCLC, 28.7%; with 786-0 renal, 11.8%; in the test with COLO 205 colon, 47.2%; in the test on DU-145 prostate, -4.48% (active); with K-562 leukemia, 0.484% (active). In addition, the growth is 48% in the test with MALME-3M melanoma; 30.4% in the test on MDA-MB-231 breast; -13.2% (active) in the test on RXF 393 renal; 20.5% with SF-268 CNS; -20.6% (active) in the test on SF-295 CNS; -28.7% (active) in the test with SF-539 CNS. Also, the growth in the test with UACC-257 melanoma is 35.7%; in the test on M14 melanoma, -44.5% (active).

On to `CCn1cc(C(=O)N/N=C/c2ccc(Br)cc2)c(=O)c2cc(F)c(N3CCNC(C)C3)c(F)c21` (stereo unspecified), for which the growth in the test on NCI-H23 lung is 91%; in the test with NCI-H226 lung it was 97.3%; in the test with NCI-H322M lung, 85.8%; in the test with HOP-62 NSCLC it was 88.8%; with NCI-H460 lung, -50.8% (active); in the test with HOP-92 NSCLC, 61.2%. In addition, the growth was 78.5% with NCI-H522 lung; 45.3% in the test with A549/ATCC NSCLC; 63.9% with 786-0 renal; 32.1% with COLO 205 colon; 31.4% in the test with DU-145 prostate; -12.6% (active) with K-562 leukemia. In addition, the growth in the test with MALME-3M melanoma is 58.7%; with MDA-MB-231 breast it was 54.8%; with RXF 393 renal, 61.3%; in the test with SF-268 CNS it was 62.6%; in the test with SF-295 CNS it was 74.5%; in the test on SF-539 CNS, 71.4%. Further, the growth was 104% in the test on UACC-257 melanoma and 42.7% in the test with M14 melanoma.

The record behind these values is PubChem BioAssay (NCI).
